{"source": "ChEMBL document CHEMBL3988442", "about": "“University of Dundee, Small-Polar-MMV Screening Library” (2021)", "note": "About 13,000 (27%) of roughly 48,000 compounds showed an effect of 50% or more. This is one part of the list.", "data": [{"system": "Wolbachia pipientis", "test": "Anti-Wolbachia Cell-Based Screen", "assay_type": "functional", "set-up": "scale not given: in the data most compounds retested in dose-response had high values", "details": "5 µM", "units": {"Percent Effect": "%"}, "values": [{"compound": "Cc1ccc(C(=O)N2C[C@@H]3CCCO[C@@H]3[C@H](N3CCOCC3)C2)cn1.O=C(O)C(F)(F)F.O=C(O)C(F)(F)F", "Percent Effect": -9.984}, {"compound": "Cc1ncncc1C(=O)N1CCCN(Cc2cnn(C(C)C)c2)CC1", "Percent Effect": -23.75}, {"compound": "Cc1cccnc1CN1CCN(C(=O)CCn2ccccc2=O)CC1", "Percent Effect": -35.18}, {"compound": "CC(=O)N(Cc1ccoc1)C1CCCCC1", "Percent Effect": 5.985}, {"compound": "CCCS(=O)(=O)N1CCOC2(CCCN(c3ccc(C)nn3)C2)C1", "note": "(centres undefined)", "Percent Effect": 6.152}, {"compound": "CCn1cc(CN2CCCN(C(=O)c3ccoc3)CC2)cn1", "Percent Effect": 93.78}, {"compound": "Cc1nc(C)n(CC2CCCN(CCc3ccccn3)C2)n1", "note": "(centres undefined)", "Percent Effect": -0.6255}, {"compound": "CCOc1ncnc2c1CCN(S(=O)(=O)CC)CC2", "Percent Effect": -16.86}, {"compound": "Cc1cnn(C2CCCN(C(=O)COc3ccc(C(N)=O)cc3)C2)c1", "note": "(centres undefined)", "Percent Effect": -8.397}, {"compound": "CCc1noc(C)c1C(=O)N1CCCN(Cc2cscn2)CC1", "Percent Effect": 149}, {"compound": "CSc1ccc(-c2cc(CN)nc3ccnn23)cc1.Cl", "Percent Effect": 95}, {"compound": "CCSCCC(=O)N1CCc2[nH]nc(COc3ccccc3)c2C1", "Percent Effect": 89.78}, {"compound": "COc1ccc2c(O)c(NC(=O)NCC3CC3)cnc2c1", "Percent Effect": -18.39}, {"compound": "c1ccc(Oc2cc(CNCC3CNc4ccnn4C3)ccn2)cc1", "note": "(centres undefined)", "Percent Effect": 3.776}, {"compound": "Cn1ccnc1C(=O)N1C[C@@H]2CCN(c3cnccn3)C[C@@H]2C1.O=C(O)C(F)(F)F", "Percent Effect": -15.62}, {"compound": "O=C1C(Nc2ccc3nccnc3n2)CCN1c1ccccc1", "note": "(centres undefined)", "Percent Effect": 8.259}, {"compound": "Cn1c(=O)cc(C(=O)NC(Cc2ccsc2)c2cccnc2)[nH]c1=O", "note": "(centres undefined)", "Percent Effect": 175.1}, {"compound": "COCCc1noc(CNC(=O)C2CC(=O)N(C(C)(C)C)C2)n1", "note": "(centres undefined)", "Percent Effect": -10.49}, {"compound": "CC(C)OCCCNC(=O)CS(=O)(=O)Cc1ccc(Cl)cc1", "Percent Effect": 111.2}, {"compound": "CN(C)C[C@H]1C[C@@H](CO)CN(C(=O)c2cc(=O)[nH]c3cc(F)ccc23)C1", "Percent Effect": -10.33}, {"compound": "CCNC(=O)N(C)C1CCN(Cc2ncc(C)c(OC)c2C)CC1", "Percent Effect": 110.9}, {"compound": "O=C(c1cccnc1-n1cncn1)N1CCN(C2CCCC2)CC1", "Percent Effect": 9.271}, {"compound": "CCOCCCNC(=O)CCCC(=O)n1nc(C)c2ccccc21", "Percent Effect": 114.3}, {"compound": "N#Cc1cccc(CS(=O)(=O)NCCC(O)c2ccccc2)c1", "note": "(centres undefined)", "Percent Effect": 7.655}, {"compound": "COCC1CC2(CCN(C(=O)C3CCSCC3)CC2)CO1", "note": "(centres undefined)", "Percent Effect": -14.44}, {"compound": "Cc1c[nH]nc1C1CCCN1Cc1nccn1C.O=CO", "note": "(centres undefined)", "Percent Effect": 95.89}, {"compound": "CCC(CC)(CN)NC(C)c1ccccc1", "note": "(centres undefined)", "Percent Effect": 4.415}, {"compound": "CCC(O)CN1CCN(C(=O)C2(c3ccc(C)c(OC)c3)CC2)CC1", "note": "(centres undefined)", "Percent Effect": -7.505}, {"compound": "CCOc1ccnc(N2CCN(C(=O)CCc3ccsc3)CC2)n1", "Percent Effect": 8.96}, {"compound": "COc1cccc2c1OCC(CNC(=O)Cn1ccnc1C)C2", "note": "(centres undefined)", "Percent Effect": -7.516}, {"compound": "Cc1ccc(C)c(CS(=O)(=O)Cc2ccn(C)c(=O)c2)c1", "Percent Effect": 17.59}, {"compound": "COCCN1CCO[C@@H]2CN(Cc3cc(OC)cc(OC)c3)C[C@@H]2C1.O=C(O)C(F)(F)F.O=C(O)C(F)(F)F", "Percent Effect": 4.168}, {"compound": "Cn1c(-c2cccs2)nn(CCNS(=O)(=O)c2ccccc2Cl)c1=O", "Percent Effect": 11.66}, {"compound": "CCC(CC)(CNC(=O)OC(C)(C)C)NC(=O)C1CCCO1", "note": "(centres undefined)", "Percent Effect": -2.751}, {"compound": "Cn1cc(CN2CCC(c3cc(CCO)[nH]n3)C2)cn1", "note": "(centres undefined)", "Percent Effect": 135.9}, {"compound": "Cc1ocnc1C(=O)N1CCN(C(=O)CC(C)C)[C@@H]2CS(=O)(=O)C[C@@H]21", "Percent Effect": -7.127}, {"compound": "COc1ccccc1NC(=O)NCC(O)(c1ccccc1)C1CC1", "note": "(centres undefined)", "Percent Effect": 10.27}, {"compound": "Fc1cc(Oc2ccc(C(F)(F)F)cn2)cc(F)c1CN1CCCC1", "Percent Effect": -0.6803}, {"compound": "COc1cccc(-c2noc(-c3ccc(N4CC(N)C4)nc3)n2)c1OC", "Percent Effect": 0.2823}, {"compound": "CN(Cc1cn2c(n1)CN(C(N)=O)CC2)Cc1ccco1", "Percent Effect": 9.855}, {"compound": "Cc1ccc(C(=O)N(C)CC(=O)Nc2cccc(C)n2)cn1", "Percent Effect": -9.643}, {"compound": "CCOc1ccc(S(=O)(=O)NCCCc2ccc(N(C)C)cc2)cc1F", "Percent Effect": 11.9}, {"compound": "O=C(CN1CCc2cncnc2C1)NC1CCCCNC1=O", "note": "(centres undefined)", "Percent Effect": -3.554}, {"compound": "O=C(NCc1cc[nH]n1)N1CCN(c2ncccn2)CC1", "Percent Effect": 105.7}, {"compound": "Cc1nn(CCn2ccnc2-c2cc3n(n2)CCCNC3)c(C)c1Cl", "Percent Effect": 1.548}, {"compound": "CC(c1ccco1)N(C(=O)CNc1ccc(C#N)cc1)C1CC1", "note": "(centres undefined)", "Percent Effect": -9.874}, {"compound": "O=S(=O)(c1ccc(C(F)(F)F)cc1)N1CCC(OCc2ccccn2)C1", "note": "(centres undefined)", "Percent Effect": -13.15}, {"compound": "CCOC(=O)c1ccc(NC(=O)c2c(O)nc3c(c2O)CCCC3)cc1", "Percent Effect": 115.5}, {"compound": "Cc1nccc(NCc2cc3n(n2)CCCN(C(=O)C2CCC2)C3)n1", "Percent Effect": 100.1}]}]}
